According to paper PMC8222333, “AsCas12a ultra nuclease facilitates the rapid generation of therapeutic cell medicines”:
Positions count from the first letter of the chain named.

B1: TGGG (dsDNA)
DNA 1: GCTATCTAGTGCTCAGTACGCACTGTGGGAGGAAACTTCTGGCAGGACCAGGTCATGAGATCGGAAGAGCACACGTCTGAACTCCAGTCA
DNA 2: TGACTGGAGTTCAGACGTGTGCTCTTCCGATCTCATGACCTGGTCCTGCCAGAAGTTTCCTCCCACAGTGCGTACTGAGCACTAGATAGC
RNA: AAUUUCUACUCUUGUAGAUAGGAAACUUCUGGCAGGACC
B2: AAGC (dsDNA)
DNA 1: B1 DNA 1 with T26A, G27A, G29C
DNA 2: B1 DNA 2 with C62G, C64T, A65T
RNA: B1 RNA
B3: GTAC (dsDNA)
DNA 1: B1 DNA 1 with T26G, G27T, G28A, G29C
DNA 2: B1 DNA 2 with C62G, C63T, C64A, A65C
RNA: B1 RNA
B4: GCGG (dsDNA)
DNA 1: B1 DNA 1 with T26G, G27C
DNA 2: B1 DNA 2 with C64G, A65C
RNA: B1 RNA
B5: ACGC (dsDNA)
DNA 1: B1 DNA 1 with T26A, G27C, G29C
DNA 2: B1 DNA 2 with C62G, C64G, A65T
RNA: B1 RNA
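Further: relative affinity from the bound to unbound sequence frequency ratio in Spec-seq.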

What follows are binders tested against dAsCas12a S542R (Acidaminococcus sp., UniProt U2UMQ6 1-1307, S542R;D908A;E993A;D1235A) (assay: Spec-seq (native PAGE EMSA with sequencing of bound and unbound); 25 mM Tris-HCl pH 7.4, 150 mM KCl, 5 mM MgCl2, 10% glycerol, 1 mM DTT, 40 ng/uL salmon sperm DNA; 400 nM Cas12a, 480 nM crRNA, 50 nM library, 37 C 1 h; native PAGE at room temperature; high values mean tight binding). Conditions: protein: recombinant.
Work on B1 yielded a binding signal of -8.57 lnKA.

Each binder was assayed against d-enCas12a (Acidaminococcus sp., UniProt U2UMQ6 1-1307, E174R;S542R;K548R;D908A;E993A;D1235A) in the same assay as above. Conditions: protein: recombinant.
For B1, the binding signal was -5.93 lnKA. For B2, the binding signal was -5.85 lnKA. For B3, the binding signal was -5 lnKA. For B4, the binding signal was -5.85 lnKA. In the case of B5, the binding signal is reported as -5.66 lnKA.

What follows are binders tested against d-enCas12a-Ultra (Acidaminococcus sp., UniProt U2UMQ6 1-1307, E174R;S542R;K548R;M537R;F870L;D908A;E993A;D1235A) in the same assay as above. Conditions: protein: recombinant.
Work on B1 yielded a binding signal of -3.42 lnKA. Work on B2 yielded a binding signal of -3.34 lnKA. For B3, the binding signal was -1.95 lnKA. For B4, the binding signal was -3.63 lnKA. With B5 the binding signal was -3.42 lnKA.
